In one assay the target is T1, ETV2 (Homo sapiens, UniProt O00321 1-342).
T1 sequence: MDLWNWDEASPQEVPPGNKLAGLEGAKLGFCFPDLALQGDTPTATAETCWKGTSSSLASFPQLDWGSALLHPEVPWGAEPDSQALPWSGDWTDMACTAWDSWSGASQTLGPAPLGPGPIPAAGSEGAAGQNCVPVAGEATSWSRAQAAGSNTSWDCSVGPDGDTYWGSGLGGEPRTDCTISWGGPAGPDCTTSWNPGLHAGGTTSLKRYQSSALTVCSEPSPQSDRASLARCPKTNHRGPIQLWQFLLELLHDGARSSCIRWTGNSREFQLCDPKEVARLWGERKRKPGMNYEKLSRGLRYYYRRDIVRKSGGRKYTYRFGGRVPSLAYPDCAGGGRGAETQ
The assay can be described thus: DAPPL (digital affinity profiling via proximity ligation, sequencing); 10 mM Tris-HCl pH 7.5, 50 mM NaCl, 1 mM DTT, 4% glycerol, room temperature, 30 min; GST-TFs on glutathione beads, 16-mer random dsDNA library, 0.1% formaldehyde crosslink after washing; high values mean tight binding. Conditions: protein: recombinant; tags: N-terminal GST; dsDNA, one strand shown. In outline:
(§1)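 Beads coated with glutathione captured GST-fused human transcription factors that had been expressed in yeast, and the factors were then given DNA barcodes and pooled with a tag-only sample. The pools were incubated with 200 nmole of a random double-stranded 16-mer DNA library in Tris/NaCl/DTT/glycerol buffer for 30 min at room temperature, washed, crosslinked with 0.1% formaldehyde and proximity-ligated with BsaI/T4 ligase at 37 °C for 1 h. PCR amplification and Illumina NextSeq500 sequencing came last. Binding signal is each hexamer's read frequency for a factor divided by its frequency for the tag-only sample.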
With TAAGTA, the binding signal was 1.38 fold enrichment (6-mer frequency, TF over GST control).
Still for that read-out and setting: the value for TTGATG was 1.53 fold enrichment (6-mer frequency, TF over GST control); that for TTTGCT was 1.39 fold enrichment (6-mer frequency, TF over GST control).
Still for that read-out and setting: to CCTGCT belongs 1.59 fold enrichment (6-mer frequency, TF over GST control); to TTCGAA, 1.16 fold enrichment (6-mer frequency, TF over GST control).
On to AATCCT, for which the binding signal is 1.34 fold enrichment (6-mer frequency, TF over GST control).
On to TCCGCC, for which the binding signal is 1.48 fold enrichment (6-mer frequency, TF over GST control).
The same measure, in the same setting: to ATAACT belongs 1.39 fold enrichment (6-mer frequency, TF over GST control).
Consider GGCTCA, for which the binding signal is 1.13 fold enrichment (6-mer frequency, TF over GST control).
Turning to AACTAG, the binding signal is 1.35 fold enrichment (6-mer frequency, TF over GST control).
Regarding ACGTTC, the binding signal is 1.25 fold enrichment (6-mer frequency, TF over GST control).
Still for that read-out and setting: the value for GCACTT was 1.66 fold enrichment (6-mer frequency, TF over GST control).
Still for that read-out and setting: to CTTGCG belongs 1.29 fold enrichment (6-mer frequency, TF over GST control); to TTCATG, 1.26 fold enrichment (6-mer frequency, TF over GST control); to CCTGGA, 1.51 fold enrichment (6-mer frequency, TF over GST control).
Still for that read-out and setting: to CTACTT belongs 1.84 fold enrichment (6-mer frequency, TF over GST control).
Regarding CGTTTC, the binding signal was 1.41 fold enrichment (6-mer frequency, TF over GST control).
Consider TTGGCA, for which the binding signal was 1.25 fold enrichment (6-mer frequency, TF over GST control).
Same read-out and setting: to GCCTCG belongs 1.06 fold enrichment (6-mer frequency, TF over GST control); to CGCTTC, 1.68 fold enrichment (6-mer frequency, TF over GST control).
On the same count and under the same terms, the value for GATCTT was 1.18 fold enrichment (6-mer frequency, TF over GST control); that for TCCGAT was 1.15 fold enrichment (6-mer frequency, TF over GST control); that for AACACT was 1.26 fold enrichment (6-mer frequency, TF over GST control).
The same measure, in the same setting: to CCGTTT belongs 1.31 fold enrichment (6-mer frequency, TF over GST control); to AAACTC, 1.3 fold enrichment (6-mer frequency, TF over GST control).
As to ATGGCC, the binding signal was 1.41 fold enrichment (6-mer frequency, TF over GST control).
As to CTGTAT, the binding signal is 1.25 fold enrichment (6-mer frequency, TF over GST control).
Regarding TTTGCA, the binding signal was 1.24 fold enrichment (6-mer frequency, TF over GST control).
Still for that read-out and setting: the value for CTTGAT was 1.43 fold enrichment (6-mer frequency, TF over GST control); that for AAAACC was 1.15 fold enrichment (6-mer frequency, TF over GST control).
On the same count and under the same terms, the value for GCTACT was 1.17 fold enrichment (6-mer frequency, TF over GST control); that for TATCTT was 1.53 fold enrichment (6-mer frequency, TF over GST control); that for CAATTC was 1.39 fold enrichment (6-mer frequency, TF over GST control).
Still for that read-out and setting: to TAACAC belongs 1.15 fold enrichment (6-mer frequency, TF over GST control).
Take ACGAAA: the binding signal was 1.13 fold enrichment (6-mer frequency, TF over GST control).
As to CTGCTC, the binding signal is 1.35 fold enrichment (6-mer frequency, TF over GST control).
Same read-out and setting: the value for TTTTTG was 1.51 fold enrichment (6-mer frequency, TF over GST control); that for TCTGAA was 1.17 fold enrichment (6-mer frequency, TF over GST control).
TCCGGT: the binding signal is 3.65 fold enrichment (6-mer frequency, TF over GST control).
TCTGCA: the binding signal is 1.2 fold enrichment (6-mer frequency, TF over GST control).

A further assay has as its target T2, ELF3 (Homo sapiens, UniProt P78545 1-371).
T2 sequence: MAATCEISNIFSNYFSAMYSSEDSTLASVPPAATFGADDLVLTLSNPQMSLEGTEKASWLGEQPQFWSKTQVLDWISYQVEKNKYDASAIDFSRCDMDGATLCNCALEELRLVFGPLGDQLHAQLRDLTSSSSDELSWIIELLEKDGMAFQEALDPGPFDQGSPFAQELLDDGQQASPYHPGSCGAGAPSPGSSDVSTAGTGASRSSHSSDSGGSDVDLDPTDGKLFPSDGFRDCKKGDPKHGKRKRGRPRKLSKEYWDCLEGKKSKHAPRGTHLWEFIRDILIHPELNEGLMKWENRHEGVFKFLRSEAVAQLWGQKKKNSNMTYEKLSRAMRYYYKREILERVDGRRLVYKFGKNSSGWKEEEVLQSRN
The description is as above. To be noted: protein: recombinant; tags: N-terminal GST; dsDNA, one strand shown. In outline:
as §1
In the case of TAAGTA, the binding signal is 1.36 fold enrichment (6-mer frequency, TF over GST control).
As to TTGATG, the binding signal is 1.81 fold enrichment (6-mer frequency, TF over GST control).
On the same count and under the same terms, the value for TTTGCT was 1.33 fold enrichment (6-mer frequency, TF over GST control); that for CCTGCT was 1.47 fold enrichment (6-mer frequency, TF over GST control).
Consider TTCGAA, for which the binding signal was 1.24 fold enrichment (6-mer frequency, TF over GST control).
The same measure, in the same setting: the value for AATCCT was 1.25 fold enrichment (6-mer frequency, TF over GST control); that for TCCGCC was 1.6 fold enrichment (6-mer frequency, TF over GST control).
With ATAACT, the binding signal was 1.24 fold enrichment (6-mer frequency, TF over GST control).
Turning to GGCTCA, the binding signal was 1.28 fold enrichment (6-mer frequency, TF over GST control).
Turning to AACTAG, the binding signal was 1.1 fold enrichment (6-mer frequency, TF over GST control).
On to ACGTTC, for which the binding signal is 1.25 fold enrichment (6-mer frequency, TF over GST control).
For the sequence GCACTT, the binding signal is 1.85 fold enrichment (6-mer frequency, TF over GST control).
On the same count and under the same terms, the value for CTTGCG was 1.46 fold enrichment (6-mer frequency, TF over GST control); that for TTCATG was 1.27 fold enrichment (6-mer frequency, TF over GST control); that for CCTGGA was 1.12 fold enrichment (6-mer frequency, TF over GST control).
For the sequence CTACTT, the binding signal was 1.89 fold enrichment (6-mer frequency, TF over GST control).
On to CGTTTC, for which the binding signal is 1.72 fold enrichment (6-mer frequency, TF over GST control).
As for TTGGCA, the binding signal is 1.07 fold enrichment (6-mer frequency, TF over GST control).
In the case of GCCTCG, the binding signal was 1.33 fold enrichment (6-mer frequency, TF over GST control).
On to CGCTTC, for which the binding signal is 1.93 fold enrichment (6-mer frequency, TF over GST control).
Still for that read-out and setting: the value for GATCTT was 1.43 fold enrichment (6-mer frequency, TF over GST control).
TCCGAT: the binding signal was 1.23 fold enrichment (6-mer frequency, TF over GST control).
Same read-out and setting: the value for AACACT was 1.23 fold enrichment (6-mer frequency, TF over GST control); that for CCGTTT was 1.44 fold enrichment (6-mer frequency, TF over GST control).
The same measure, in the same setting: to AAACTC belongs 1.25 fold enrichment (6-mer frequency, TF over GST control); to ATGGCC, 1.5 fold enrichment (6-mer frequency, TF over GST control); to CTGTAT, 1.13 fold enrichment (6-mer frequency, TF over GST control).
On the same count and under the same terms, the value for TTTGCA was 1.28 fold enrichment (6-mer frequency, TF over GST control); that for CTTGAT was 1.38 fold enrichment (6-mer frequency, TF over GST control); that for AAAACC was 1.17 fold enrichment (6-mer frequency, TF over GST control).
Turning to GCTACT, the binding signal is 1.47 fold enrichment (6-mer frequency, TF over GST control).
Same read-out and setting: the value for TATCTT was 1.34 fold enrichment (6-mer frequency, TF over GST control); that for CAATTC was 1.34 fold enrichment (6-mer frequency, TF over GST control).
The same measure, in the same setting: the value for TAACAC was 1.16 fold enrichment (6-mer frequency, TF over GST control); that for ACGAAA was 1.19 fold enrichment (6-mer frequency, TF over GST control).
As to CTGCTC, the binding signal was 1.18 fold enrichment (6-mer frequency, TF over GST control).
With TTTTTG, the binding signal was 1.44 fold enrichment (6-mer frequency, TF over GST control).
TCTGAA: the binding signal was 1.18 fold enrichment (6-mer frequency, TF over GST control).
On the same count and under the same terms, to TCCGGT belongs 3.41 fold enrichment (6-mer frequency, TF over GST control); to TCTGCA, 1.36 fold enrichment (6-mer frequency, TF over GST control).

The record behind these values is article PMC7862700, “An all-to-all approach to the identification of sequence-specific readers for epigenetic DNA modifications on cytosine”.
